Pf apPOL inh – Pf-apPOL DNA polymerase inhibition | Recombinant Pf-apPOL, molecular beacon fluorescence, 1.5 h | inhibition, % at 10 µM | 210,000 tested, 0.25% active | AID 1794808
mHTT CaM bind – mHTT-calmodulin interaction abrogation | AlphaScreen His-mHTT/GST-CaM binding, luminescence | inhibition, % at 15 µM | 190,000 tested, 3.6% active | AID 1671202;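 also: 0% = both proteins with DMSO and 100% = one protein alone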
Target sequence (P42858 whole entry, looked up, stated change not applied): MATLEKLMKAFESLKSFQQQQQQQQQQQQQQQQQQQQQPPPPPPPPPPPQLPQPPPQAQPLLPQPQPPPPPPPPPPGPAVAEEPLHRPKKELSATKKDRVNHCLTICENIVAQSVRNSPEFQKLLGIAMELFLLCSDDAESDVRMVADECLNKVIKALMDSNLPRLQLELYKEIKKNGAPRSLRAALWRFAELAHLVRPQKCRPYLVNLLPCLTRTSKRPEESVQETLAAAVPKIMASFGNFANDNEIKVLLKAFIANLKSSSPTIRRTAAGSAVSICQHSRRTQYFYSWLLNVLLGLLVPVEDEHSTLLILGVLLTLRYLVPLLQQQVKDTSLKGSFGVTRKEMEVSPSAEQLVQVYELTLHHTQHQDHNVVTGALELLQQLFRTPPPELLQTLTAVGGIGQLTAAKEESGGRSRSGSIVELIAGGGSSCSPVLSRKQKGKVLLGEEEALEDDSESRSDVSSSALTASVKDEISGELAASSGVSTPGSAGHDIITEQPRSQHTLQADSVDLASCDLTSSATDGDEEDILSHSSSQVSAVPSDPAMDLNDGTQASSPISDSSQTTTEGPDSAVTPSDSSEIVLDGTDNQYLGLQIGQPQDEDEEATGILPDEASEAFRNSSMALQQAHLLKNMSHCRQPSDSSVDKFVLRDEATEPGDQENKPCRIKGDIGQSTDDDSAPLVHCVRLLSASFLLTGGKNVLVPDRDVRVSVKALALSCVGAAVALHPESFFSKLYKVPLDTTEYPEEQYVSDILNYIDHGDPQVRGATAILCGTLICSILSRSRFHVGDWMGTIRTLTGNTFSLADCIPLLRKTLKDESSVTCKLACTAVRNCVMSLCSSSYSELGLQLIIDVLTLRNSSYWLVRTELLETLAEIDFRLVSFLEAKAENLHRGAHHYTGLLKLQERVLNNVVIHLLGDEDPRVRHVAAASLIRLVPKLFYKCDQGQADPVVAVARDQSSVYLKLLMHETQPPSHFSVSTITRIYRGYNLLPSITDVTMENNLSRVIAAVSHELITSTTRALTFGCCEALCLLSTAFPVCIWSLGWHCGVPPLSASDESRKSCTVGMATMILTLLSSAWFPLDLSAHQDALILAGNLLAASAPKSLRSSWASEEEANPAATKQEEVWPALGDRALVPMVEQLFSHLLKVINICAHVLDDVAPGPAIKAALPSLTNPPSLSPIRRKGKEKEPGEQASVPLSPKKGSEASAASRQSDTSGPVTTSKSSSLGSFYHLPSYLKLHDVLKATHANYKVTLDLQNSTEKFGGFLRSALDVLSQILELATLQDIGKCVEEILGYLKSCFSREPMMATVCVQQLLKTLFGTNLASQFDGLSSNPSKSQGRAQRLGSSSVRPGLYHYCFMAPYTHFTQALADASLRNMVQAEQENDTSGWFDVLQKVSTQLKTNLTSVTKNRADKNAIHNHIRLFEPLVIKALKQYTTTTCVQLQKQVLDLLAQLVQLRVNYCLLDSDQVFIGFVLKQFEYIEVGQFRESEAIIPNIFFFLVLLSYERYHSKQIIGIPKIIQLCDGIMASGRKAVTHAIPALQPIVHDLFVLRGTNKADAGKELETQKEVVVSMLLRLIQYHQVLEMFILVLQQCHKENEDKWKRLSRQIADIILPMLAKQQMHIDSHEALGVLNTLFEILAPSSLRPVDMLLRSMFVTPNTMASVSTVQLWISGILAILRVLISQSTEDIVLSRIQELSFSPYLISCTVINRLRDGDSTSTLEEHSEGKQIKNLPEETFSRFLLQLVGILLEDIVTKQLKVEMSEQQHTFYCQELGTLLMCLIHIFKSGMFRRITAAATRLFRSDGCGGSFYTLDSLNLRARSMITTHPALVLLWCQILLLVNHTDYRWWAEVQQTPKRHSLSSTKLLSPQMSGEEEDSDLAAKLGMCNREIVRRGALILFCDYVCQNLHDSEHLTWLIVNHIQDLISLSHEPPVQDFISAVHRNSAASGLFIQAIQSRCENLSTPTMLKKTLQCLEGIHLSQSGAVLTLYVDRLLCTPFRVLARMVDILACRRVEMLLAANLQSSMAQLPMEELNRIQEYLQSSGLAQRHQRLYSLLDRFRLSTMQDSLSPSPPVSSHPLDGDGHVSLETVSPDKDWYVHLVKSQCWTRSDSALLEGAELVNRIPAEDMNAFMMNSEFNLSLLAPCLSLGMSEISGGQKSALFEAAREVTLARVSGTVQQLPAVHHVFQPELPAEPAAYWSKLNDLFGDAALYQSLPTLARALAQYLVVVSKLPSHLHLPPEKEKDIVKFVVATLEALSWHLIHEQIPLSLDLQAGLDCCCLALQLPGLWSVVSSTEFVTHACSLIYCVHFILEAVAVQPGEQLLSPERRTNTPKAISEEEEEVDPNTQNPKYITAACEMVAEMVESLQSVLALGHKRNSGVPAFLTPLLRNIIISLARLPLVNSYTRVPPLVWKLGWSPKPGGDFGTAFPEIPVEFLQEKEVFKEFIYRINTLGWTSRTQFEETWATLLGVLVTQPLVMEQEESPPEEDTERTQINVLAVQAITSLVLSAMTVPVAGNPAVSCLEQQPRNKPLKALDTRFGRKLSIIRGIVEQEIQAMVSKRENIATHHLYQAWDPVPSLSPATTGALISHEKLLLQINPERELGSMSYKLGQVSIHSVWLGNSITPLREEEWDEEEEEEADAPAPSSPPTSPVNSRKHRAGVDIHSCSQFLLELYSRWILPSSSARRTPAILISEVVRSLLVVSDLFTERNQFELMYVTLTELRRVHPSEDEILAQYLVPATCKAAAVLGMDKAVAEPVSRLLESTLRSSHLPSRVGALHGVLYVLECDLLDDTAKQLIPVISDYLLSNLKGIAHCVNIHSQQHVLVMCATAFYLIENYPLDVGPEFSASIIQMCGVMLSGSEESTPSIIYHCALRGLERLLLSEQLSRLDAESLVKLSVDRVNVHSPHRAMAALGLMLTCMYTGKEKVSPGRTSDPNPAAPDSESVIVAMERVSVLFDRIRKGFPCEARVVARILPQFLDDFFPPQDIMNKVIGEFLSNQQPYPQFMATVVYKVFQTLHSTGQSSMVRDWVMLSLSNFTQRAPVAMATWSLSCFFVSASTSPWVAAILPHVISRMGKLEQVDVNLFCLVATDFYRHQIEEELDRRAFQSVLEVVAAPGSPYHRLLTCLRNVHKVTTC
* marks the source's active call; other numbers are inactive results; x = no result given. An excerpt weighted towards active compounds, which were near 3.6% of everything screened. Rule as the data show it: active = inhibition above about 50%; inactive = the rest.

SMILES | Pf apPOL inh | mHTT CaM bind
CCCS(=O)(=O)N1CCC(n2c(-c3ccc(C)cc3)nc3cccnc32)C1 (stereo not drawn) | -6 | 3
CSc1nc2c(c(Nc3ccc(N(C)C)cc3)n1)CCC2 | -1 | 57*
O=C(c1ccncc1)N1CCC(n2c(-c3ccc(F)cc3)nc3cccnc32)C1 (stereo not drawn) | -2 | 4
CS(=O)(=O)N1CCN(c2ccc([N+](=O)[O-])c(NCCOc3ccc(Cl)cc3)c2)CC1 | -11 | 15
O=C(Nc1cccc(F)c1)C1CCCN(c2ncc(-c3ccc(F)cc3)cn2)C1 (stereo not drawn) | 7 | -12
CCSc1sccc1C1C(C#N)=C(N)N(c2cccc([N+](=O)[O-])c2)C2=C1C(=O)CCC2 (stereo not drawn) | -5 | 31
O=C(OC(COCCC12CC3CC(CC(C3)C1)C2)CN1CCOCC1)c1ccccc1Cl (stereo not drawn) | -6 | 6
COc1ccc(C(=O)Nc2ccccc2C(N)=O)cc1 | -2 | 6
O=C(Cn1cnc2ccccc2c1=O)Nc1ccc(C(F)(F)F)cn1 | 2 | 4
COc1ccc(C)cc1NS(=O)(=O)CC(C)C | -4 | 6
Fc1ccc(CN2CCN(c3ncccn3)CC2)c(F)c1 | -4 | -6
CCOc1ccccc1NS(=O)(=O)c1ccc2[nH]c3c(c2c1)CCCC3 | -3 | 26
CC1=NN(c2ccccc2)C(=O)/C1=C/C=C/c1ccccc1 | -2 | 71*
N=C1S/C(=C\c2ccc(-c3ccc(Cl)cc3C(=O)O)o2)C(=O)N1c1nccs1 | -2 | 75*
COc1cccc(Oc2coc3cc(OC(=O)C=Cc4ccccc4)ccc3c2=O)c1 | -6 | 62*
Cc1ccccc1NC(=O)CSc1nccn1-c1cccc(C(=O)Nc2ccccc2)c1 | -7 | 60*
CC(=O)N1CCC(n2c(C)nc(C(=O)Nc3ccc(Oc4ccccc4)cc3)c2C)CC1 | -2 | 52*
Cc1cccc(-c2csc3c(=O)n(Cc4ccccn4)cnc23)c1 | -4 | -3
CC1(C)COC(=CC(=O)C23CC4CC(CC(C4)C2)C3)N1C(=O)C12CC3CC(CC(C3)C1)C2 | 0 | 2
COc1ccc2c(c1)CN(c1ccccc1I)CO2 | -1 | 44
CCOc1ccc2c(c1)OC(=Cc1ccccc1OCC)C2=O | -6 | -12
Cc1ccccc1OCC(=O)N1CCCC2(C1)Nc1ccccc1NC2=NC(C)(C)C (stereo not drawn) | 6 | 75*
CCN(CC)c1ccc(Nc2nc(-c3ccc(OC)cc3)cs2)cc1 | -2 | 80*
COc1ccc(NC(=O)c2ccc(Cn3cnc4cccnc43)cc2)cc1 | -3 | -5
CCc1ccc(S(=O)(=O)N2CCC(CN3CCCCCC3)CC2)cc1 | 2 | 100*
SMILES | Pf apPOL inh | mHTT CaM bind
COc1ccc([C@H]2C=C3CNS(=O)(=O)[C@H]3C[C@H]2OC(=O)c2ccc(Cl)cc2)cc1 | -6 | 60*
COc1ccc(NC(=O)N2CCC3(CC2)NC(=O)c2ccccc2N3C)c(C)c1 | -4 | 0
Cc1ccc(-c2ccc(C=O)o2)c(Br)c1 | -7 | -8
CCOc1ccc(N2CC(c3nnc(NC(=O)c4ccc(Cl)cc4)o3)CC2=O)cc1 (stereo not drawn) | -2 | 9
O=C(C1CCC1)N1CCCN(Cc2nc(-c3cccc(F)c3)no2)CC1 | -4 | 19
CCc1ccc(NC(=O)CN2C(=O)C3(OCCCO3)c3ccccc32)cc1 | -5 | -1
CCOc1ccc(/C=C2\N=C(c3ccc(OC)c(Br)c3)OC2=O)cc1 | 0 | 4
Cc1cc(C2C(C#N)=C(N)N(c3cccnc3)C3=C2C(=O)CC(c2ccccc2)C3)c(C)s1 (stereo not drawn) | -6 | 58*
Cc1cc(=O)[nH]c(-n2nc(C)cc2N)n1 | -125 | 98*
Cc1ccc(C2=NN(C(=O)CN3CCC(C(N)=O)CC3)C(c3ccc(C)cc3)C2)cc1 (stereo not drawn) | -9 | 57*
CN(C)CCNC(=O)C12CC3CC(C1)CC(c1ccccc1)(C3)C2 | -2 | 14
CCC(=O)N1CCc2sc(S(=O)(=O)NCc3ccc(Cl)cc3)cc2C1 | -7 | 7
COc1cccc(C2=NN(C(=O)CN3CCOCC3)C(c3ccccc3F)C2)c1 (stereo not drawn) | 0 | 29
O=C(CCc1nnc(-c2cccc(C(F)(F)F)c2)[nH]c1=O)NC1CCCC1 | -1 | 9
O=C1C(=O)N(Cc2csc(-c3ccc(Cl)cc3)n2)c2ccc(Br)cc21 | 0 | 46
COc1ccc(C(=O)N2CC(=O)Nc3ccc(Cl)cc3C2c2ccc(F)cc2)c(OC)c1 (stereo not drawn) | -3 | 43
O=S(=O)(Nc1ccccn1)c1ccc(Cl)cc1 | 0 | -2
N#Cc1nc(COc2ccccc2Cl)oc1N1CCCCC1 | -5 | 19
Cc1cc2c(c(=O)[nH]1)C(=O)O/C2=C/c1cn[nH]c1-c1cccs1 | x | 64*
CCN(CC)c1ccc(CN2CCN(c3ccccc3OC)CC2)cc1 | -4 | 34
Cc1ccc(N=CC=C2OC(C)(C)C(C)(C)O2)cc1 | -1 | 56*
O=[N+]([O-])c1cccc2ccc(N3CCCCC3)nc12 | 2 | 20
COc1ccc(-c2cc(C(=O)N3CCN(c4ccc([N+](=O)[O-])cc4)CC3)c3ccccc3n2)cc1 | 2 | 14
O=C(C=NNc1ccccc1)Nc1ccccc1C(=O)O | 88* | x
Cc1ccc(C(=O)Nc2c3c(nn2C(C)(C)C)CS(=O)(=O)C3)cc1 | 88* | 3
SMILES | Pf apPOL inh | mHTT CaM bind
Cc1nc2c(C(=O)NCc3ccccc3)cnn2c(C)c1Cc1cccc(Cl)c1 | -1 | 38
CCCCNC(=O)C1CCc2nc(N3CCC(C)CC3)ncc2C1 (stereo not drawn) | -5 | -1
O=C1Nc2ccccc2C12Oc1ccccc1C1CC(c3ccc(Cl)cc3)=NN12 (stereo not drawn) | -4 | 100*
Cc1nc(C)c(-c2nnc(NC(=O)CCS(=O)(=O)c3ccccc3)o2)s1 | 5 | 19
Clc1ccc(N=Cc2ccc(Br)o2)cc1 | x | 33
CC(C)C(=O)NCc1cccnc1-c1ccccc1 | -13 | -1
O=C(c1ccc(F)cc1F)N1CCC(CCOc2cccc(F)c2)CC1 | -5 | -19
COc1ccc2c(c1)Nc1ccccc1S2 | x | 63*
Cc1oc(C2CCN(C(=O)c3ccc(C(F)(F)F)cc3)CC2)nc1C(=O)N1CCCC1 | -3 | 51*
COc1ccc(C2NN=C3c4[nH]c5ccc(C)cc5c4CCC32)cc1 (stereo not drawn) | -2 | 46
COc1ccc(-n2nc(C(C)(C)C)cc2NC(=O)C2CCC2)cc1 | -5 | 1
CCCCN1C(=O)C(C)(C(=O)NCc2ccccc2)Oc2cccnc21 (stereo not drawn) | -2 | -9
CCOc1cccc(CN2CCCC2c2c(C)noc2C)c1O (stereo not drawn) | 3 | -5
O=C(CC1COc2ccccc2NC1=O)Nc1cccc2ccccc12 (stereo not drawn) | -80 | 69*
CCN(CC)CCC(c1ccc(N(C)C)cc1)c1c(O)cc(OC)cc1OC (stereo not drawn) | -6 | 70*
O=C(O)C1CSC(c2cc(Br)ccc2O)N1 (stereo not drawn) | 8 | 56*
Cc1cc(Br)c(O)c(C2NC(C(=O)O)Cc3c2[nH]c2ccccc32)c1 (stereo not drawn) | -1 | 13
O=C(Nc1nc(-c2ccc(Br)cc2)cs1)c1ncn[nH]1 | -6 | 100*
Cc1cc(C)nc(NC(=O)Nc2ccccc2)n1 | -5 | -4
O=C(Nc1ccc(C2(C(=O)NCc3cccnc3)CCCCC2)cc1)C1CC1 | 1 | -4
